Most compounds without a hit are left out; they make up all but 21% or so of the library.
RORgamma inh: qHTS for inhibitors of ROR gamma transcriptional activity; Potency, µM (top dose mostly 53.6 µM), for the others: top-dose activity change, negative = inhibition, hits mostly inhibitors; AID 2551, 2010; hit rate 5.4% among 310,000; Drosophila S2 Gal4-RORgamma UAS-luciferase reporter, 20 h; further: potency means the concentration at half of the fitted maximal effect; nearly all actives have a fitted effect of over 60% in size
Target sequence (P51450 whole entry, looked up, the tested form may be a part): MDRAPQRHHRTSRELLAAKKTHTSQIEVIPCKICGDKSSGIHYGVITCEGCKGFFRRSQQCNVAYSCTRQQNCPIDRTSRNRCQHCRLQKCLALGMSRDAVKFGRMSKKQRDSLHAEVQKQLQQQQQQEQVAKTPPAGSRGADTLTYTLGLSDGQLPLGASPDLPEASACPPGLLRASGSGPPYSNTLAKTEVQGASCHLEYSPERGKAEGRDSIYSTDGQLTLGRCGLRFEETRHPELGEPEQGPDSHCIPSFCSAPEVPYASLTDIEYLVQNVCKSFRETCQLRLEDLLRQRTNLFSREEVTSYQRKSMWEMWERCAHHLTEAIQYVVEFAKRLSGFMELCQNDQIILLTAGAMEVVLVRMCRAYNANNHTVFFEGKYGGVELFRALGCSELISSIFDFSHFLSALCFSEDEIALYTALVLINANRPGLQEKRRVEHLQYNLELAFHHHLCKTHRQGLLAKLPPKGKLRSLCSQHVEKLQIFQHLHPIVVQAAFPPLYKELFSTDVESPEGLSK
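Stably transfected Drosophila Schneider cells are the test system, with ROR gamma fused to Gal4 and luciferase under UAS control; luminescence is read after 20 hr of 700 uM copper sulfate induction at ambient temperature.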
ELG1 repair inh: qHTS screen for small molecules that inhibit ELG1-dependent DNA repair in human embryonic kidney (HEK293T) cells expressing luciferase-tagged ELG1; HEK293T ELG1-luciferase reporter, luminescence, 16 h; DNA damage induced by 5-fluorouridine; Potency, µM (top dose mostly 46.1 µM), for inactives: at the top dose activity change, negative = inhibition, usual class: inhibitors; hit rate 2.3% among 330,000; further: potency means the concentration at half of the fitted maximal effect; nearly all actives have a fitted effect of over 55% in size
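Overnight (16 hr) co-exposure of 2,000 cells/well to 5-fluorouridine and compound at 37 °C preceded detection. Luciferase was quantified via ONE-Glo luminescence; loss of signal denotes inhibition.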
TDP1 cell CPT: qHTS for Inhibitors of human tyrosyl-DNA phosphodiesterase 1 (TDP1): qHTS in cells in presence of CPT; hit rate 12% among 420,000; Potency, µM (series often up to 46.2 µM), inactives show at the top dose activity change, negative = growth inhibition, actives largely listed as inhibitors; chicken DT40 Tdp1-/-;hTDP1 cells + 20 nM CPT, ATP luminescence, 48 h; further: potency means the concentration at half of the fitted maximal effect; nearly all actives have a fitted effect of over 55% in size
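Chicken DT40 Tdp1-/- cells stably complemented with human TDP1 were seeded at 400 cells/well in medium containing 20 nM camptothecin, exposed to pin-transferred compounds, and grown at 37 °C for at least 48 hr. Viability was read as ATP luminescence.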
VP16 counter: VP16 counterscreen qHTS for inhibitors of ROR gamma transcriptional activity; Drosophila S2 Gal4-VP16 UAS-luciferase, luminescence, 20 h; Potency, µM (top dose mostly 53.6 µM), for inactives: at the top dose activity, negative = inhibition, usual class: inhibitors; hit rate 3.5% among 310,000;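 further: Gal4-VP16 expression switched on by copper sulfate through the metallothionein promoter; potency means the concentration at half of the fitted maximal effect; nearly all actives have a fitted effect of over 50% in size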
IL1B secr inh: qHTS for Inhibitors of Inflammasome Signaling: IL-1-beta AlphaLISA Primary Screen; THP-1 LPS/ATP IL-1B secretion, AlphaLISA, 16 h; hits give low values; activity change, % at 57.5 µM; hit rate 4.7% among 360,000; AID 743279, 2014; in the data active means activity change below about -50%; inconclusive means mostly about -30% to -49%
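THP-1 cells pretreated 1 hr with compounds (up to 57.5 uM final), then stimulated with LPS (250 ng/mL final) plus ATP (1.25 mM final); secreted IL-1B measured by AlphaLISA after 16 hr, decreased signal indicating inhibition.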
DT40 TDP1 no CPT: qHTS for Inhibitors of human tyrosyl-DNA phosphodiesterase 1 (TDP1): qHTS in cells in absence of CPT | Potency, µM (series often up to 46.2 µM), for the others: top-dose activity change, negative = growth inhibition, hits mostly inhibitors | hit rate 15% among 420,000 | DT40 Tdp1-/- hTDP1 cells, no CPT, ATP luminescence, 48 h; further: potency means the concentration at half of the fitted maximal effect; nearly all actives have a fitted effect of over 55% in size
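DT40 Tdp1-/-;hTDP1 cells, no CPT (DMSO vehicle only), 400 cells/well; compounds pin-transferred; ≥48 hr, 37 °C; CellTiter-Glo 30 min RT dark, luminescence read.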
Starred values were filed as active, the others as inactive; ? = inconclusive; . = no result given. Unless noted, the call rests on the fitted dose curve; in most records, active means well fitted curve in the direction sought with a large enough effect; inconclusive means small, poorly fitted or top-dose-only effect, or another doubt; inactive means no such curve, though single readings can be large; an effect the other way counts as inactive or inconclusive. On the % scale 0 is the no-effect control and ±100 the full control effect.

SMILES	RORgamma inh	ELG1 repair inh	TDP1 cell CPT	VP16 counter	IL1B secr inh	DT40 TDP1 no CPT
C=CCOc1ccc(/C=C/C(=O)N2CCCN(S(=O)(=O)c3c(C)noc3C)CC2)cc1	.	?	-11%	.	-21	?
O=c1c(-c2ccc(F)c(F)c2)nc2cncnc2n1Cc1ccccc1Cl	1%	.	?	2%	.	?
CC(C)C[C@@H](CN=[N+]=[N-])N1CCN(C)CCC1=O	-4%	-19%	0%	3%	5	-10%
Cc1cc(C)cc(C(=O)NC(=S)Nc2ccc(Cc3ccncc3)cc2)c1	7.9µM*	?	?	?	?	29µM*
COc1ccc(NC(=O)CSc2nc3ccccc3n2CC(=O)N2CCCC(C)C2)cc1 (stereo unspecified)	.	.	?	.	.	21µM*
CCOC(=O)N1CCN(C(=O)c2ccc3c(Cl)c4c(nc3c2)CCCC4)CC1	-5%	?	?	9%	-51*	?
COc1ccc(C=O)cc1COc1ccc(Cl)cc1[N+](=O)[O-]	7%	-7%	?	1%	12	21µM*
COc1ccccc1N1CCN(S(=O)(=O)CCNC(=O)c2ccccc2Br)CC1	-1%	?	-26%	14%	8	-28%
Cc1cccc(-n2nnnc2SCn2nnc3ccccc3c2=O)c1	?	0%	?	?	9	?
Cc1nc2nc(C)n(CCN3CCOCC3)c(=O)c2c(-c2cccc([N+](=O)[O-])c2)c1C(=O)CCCCCCCCCCN1CCC(c2ccccc2)(c2ccccc2)CC1	.	.	?	.	-99*	?
Cc1cc(C)cc(OCC(=O)N/N=C/c2ccco2)c1	-18%	19%	0%	-11%	0	-5%
O=C(Nc1ccc(N2CCN(C(=O)c3cccs3)CC2)cc1)c1cccc(F)c1	?	15µM*	16µM*	5%	-89*	21µM*
COc1cccc(-c2cncnc2NC2CCNCC2)c1	11%	.	3%	7%	.	-4%
CCN(CC)c1ccc(C(=O)NNC(=O)CN2C(=O)NC3(CCCCC3)C2=O)cc1	.	11%	-1%	.	8	0%
CCOC(=O)c1nc(N/N=C/c2ccccc2)sc1Br	18µM*	24%	7%	?	?	?
O=C(NCc1cn(-c2ccccc2)nc1-c1ccccc1)c1cccc([N+](=O)[O-])c1	-81%	21µM*	?	?	?	?
CCOC(=O)C1CCN(C(=O)Cn2nc(CC)n3c(cc4sccc43)c2=O)CC1	.	.	?	.	.	18µM*
COc1ccc([C@H]2CC(=O)C=C(c3cc(C)ccc3F)C2)cc1	.	-5%	-23%	.	-5	?
CCCCN1C(=O)CC(SC2CC(=O)N(CCCC)C2=O)C1=O (stereo unspecified)	.	.	16µM*	.	-10	5.8µM*
COc1ccc(C=O)cc1Cn1c(C)cc(C)c(C#N)c1=O	0%	9%	16µM*	0%	31	16µM*
CC(CSc1n[nH]c(=S)s1)c1ccccc1 (stereo unspecified)	.	.	11%	.	24	-6%
COc1cccc(C(C)(O)c2nc(-c3ccc(N(C)C)cc3)cs2)c1 (stereo unspecified)	.	.	18µM*	.	-19	21µM*
COc1cccc(Nc2ncc3nc(-c4cc(F)cc(F)c4)c(=O)n(CCC#N)c3n2)c1	0%	.	12µM*	3%	.	16µM*
COc1ccc(-c2onc(C)c2C)cc1S(=O)(=O)NCC1CCN(Cc2cc(C)ccc2C)CC1	.	.	?	.	.	16µM*
Cc1nn(Cc2ccccc2Cl)c(C)c1NC(=O)c1cc(-c2ccc(F)cc2)on1	18%	3%	?	?	20	-21%
SMILES	RORgamma inh	ELG1 repair inh	TDP1 cell CPT	VP16 counter	IL1B secr inh	DT40 TDP1 no CPT
COc1ccccc1CC(=O)Nc1ccc2nc(Nc3cccc(C(F)(F)F)c3)cc(C)c2c1	.	.	7.3µM*	.	.	5.8µM*
O=c1c2ccccc2oc2nc(-c3cccs3)n(CCc3ccccc3)c(=O)c12	-4%	12%	.	-1%	.	.
CN1CCCC1CCNC1C2CC3CC(C2)CC1C3 (stereo unspecified)	-2%	8%	8.2µM*	-5%	-13	16µM*
CN(C)C=Nc1ncc2c3ccccc3n(CCN(C)C)c2c1C#N	-25%	6.5µM*	21µM*	?	-77*	23µM*
CCN(CC)c1ccc(NS(=O)(=O)c2cc(-c3onc(C)c3C)ccc2OC)c(C)c1	.	.	23µM*	.	.	?
O=P(Cc1ccccc1)(c1ccccc1)c1ccccc1	-7%	1%	?	3%	5	?
C=CCn1c(SCC(=O)Nc2ccc(-c3nc4ccc(C)cc4s3)cc2)nnc1-c1ccncc1	8%	?	-6%	6%	15	-6%
CN(C)c1cc2c3ccccc3ccc2c2ccccc12	.	.	?	.	.	16µM*
O=C(Nc1ccc(F)cc1)N(CCCN1CCOCC1)Cc1cc2cc3c(cc2[nH]c1=O)OCCO3	45%	?	8.2µM*	6%	-16	?
COCCNC(=S)N1CCC(Cc2ccccc2)CC1	-30%	-12%	?	-2%	6	?
COc1cccc(CN(C)C(=O)c2cc(S(=O)(=O)N3CCCC3)ccc2C)c1OC	.	?	?	.	21	?
Cc1csc(NC(=O)CSC2=NS(=O)(=O)c3cc(F)ccc3N2)n1	.	4%	-1%	.	3	-10%
Cc1cc(C)n2[nH]c(=O)c(N=Nc3cccc(C(F)(F)F)c3)c2n1	13µM*	-1%	?	?	2	?
Cc1ccc(-c2csc3nc(-c4ccncc4)[nH]c(=O)c23)cc1	12%	16%	4.1µM*	-12%	-7	2.6µM*

Screening results from PubChem BioAssay.
